According to PubChem BioAssay (NCATS):

Experiment: High-throughput drug toxicity screening in the BPDCN cell line Cal-1 (AID 1224825)
Conditions: Cal-1 BPDCN cell viability, qHTS; at 45.8 µM (top of the series) unless noted
Summary of the method: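 Exponentially growing Cal-1 cells, 500 per well in phenol red-free RPMI with 10% FBS, were exposed to compounds for 48 h at 37 °C, 5% CO2. Viability was read by CellTiter-Glo luminescence and normalised to DMSO (100%) and 9.2 uM bortezomib (0%).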

SMILES | viability (% of control)
CC(C)c1nn(-c2c(Cl)cccc2Cl)c2nc(Cc3ccc(OCCO)cc3)[nH]c(=O)c12 | 2.52%
CC(O)C1C(=O)N2C(C(=O)O)=C(SC3CNC(C(=O)N(C)C)C3)C(C)C12 (stereo not given) | 98.9%
Nc1ccn([C@@H]2O[C@H](CO)[C@H](O)C2(F)F)c(=O)n1 | 11.1%
CC(C)Nc1cc(C(F)(F)F)cc2nc(NC(=O)c3cccnc3)nn12 | 120%
C=CC(=O)Nc1cccc(Oc2nc(Nc3ccc(N4CCN(C)CC4)cc3)ncc2Cl)c1 | 2.81%
O=C(CCCCCCNC(=O)c1cnc(N(c2ccccc2)c2ccccc2)nc1)NO | 3.58%
Cc1nc(Nc2n[nH]c3c2CN(C(=O)N[C@H](CN(C)C)c2ccccc2)C3(C)C)c2sccc2n1 | 1.64%
CC(C)(C)NC(=O)[C@H]1CN(Cc2cccnc2)CCN1C[C@@H](O)C[C@@H](Cc1ccccc1)C(=O)N[C@H]1c2ccccc2C[C@H]1O | 85.6%
Cc1cc(Nc2nc(N[C@@H](C)c3ccc(F)cc3)c(C#N)cc2F)n[nH]1 | 12.6%
CN1CCN(Cc2ccc(NC(=O)Nc3ccc(Oc4cc(NC(=O)C5CC5)ncn4)cc3)cc2C(F)(F)F)CC1 | 0.746%
Cn1c(CNc2ccc(C(=N)N)cc2)nc2cc(C(=O)N(CCC(=O)O)c3ccccn3)ccc21 | 105% [at 23.2 µM]
O=C(CCCCCCC(=O)Nc1ccc([C@H]2O[C@@H](CSc3nc(-c4ccccc4)c(-c4ccccc4)o3)C[C@@H](c3ccc(CO)cc3)O2)cc1)NO | 4.48%
COc1ccc(F)c(F)c1C(=O)c1cnc(NC2CCN(S(C)(=O)=O)CC2)nc1N | 2%
CNC(=O)c1ccc(-c2cnc3ncc(Cc4ccc5ncccc5c4)n3n2)cc1F | 92.3%
COc1ccc(-n2nc(C(N)=O)c3c2C(=O)N(c2ccc(N4CCCCC4=O)cc2)CC3)cc1 | 104%
CNC(=O)CN1CCC(Oc2cc3c(Nc4cccc(Cl)c4F)ncnc3cc2OC)CC1 | 7.61%
CC(C)c1cnn2c(NCc3ccccc3)cc(N[C@@H](CO)[C@H](O)CO)nc12 | 0.824%
O=C(Nc1cn[nH]c1-c1nc2ccc(CN3CCOCC3)cc2[nH]1)NC1CC1 | 3.55%

SMILES | viability (% of control)
O=C(Nc1nc2cccc(-c3ccc(CN4CCS(=O)(=O)CC4)cc3)n2n1)C1CC1 | 9.42%
CN(C)c1nc(Cc2ccc(NC(=O)c3ccc4ccccc4c3)cc2)nc(Cl)c1CC(=O)O | 113%
OCc1ccc(-c2ccc(-c3ccc(CO)s3)o2)s1 | 1.47%
COC(=O)C1=C(C)NC(C)=C(C(=O)OCCN2CCN(C(c3ccccc3)c3ccccc3)CC2)C1c1cccc([N+](=O)[O-])c1 (stereo not given) | 108%
CNC(=O)c1ccc(N2C(=S)N(c3cnc(C#N)c(C(F)(F)F)c3)C(=O)C23CCC3)cc1F | 3.32%
CCc1cc2c(cc1N1CCC(N3CCOCC3)CC1)C(C)(C)c1[nH]c3cc(C#N)ccc3c1C2=O | 76.4%
CC(C)c1cc(C(=O)N2Cc3ccc(CN4CCN(C)CC4)cc3C2)c(O)cc1O | 15%
CC(C)c1cc(-c2n[nH]c(=O)n2-c2ccc3c(ccn3C)c2)c(O)cc1O | 10.7%
Cc1cc(CN2CCN(c3c(Br)cnc4nc(-c5ccc(N6CCN(C)CC6)cc5)[nH]c34)CC2)no1 | 2.79%
Cc1ccc(CN2CCNCC2)cc1NC(=O)CNc1ccc(F)c(F)c1 | 103%
Nc1cccc(-c2cc3c(Oc4cccc(O)c4)ncnc3[nH]2)c1 | 9.2%
Cc1cc(Nc2cc(CN3CCOCC3)c3nc(C)c(Cc4ccc(Cl)cc4F)n3n2)n[nH]1 | 2.99%
Cc1c(C)n(Cc2ccc(-c3ccccc3C(=O)O)cc2)c2ccc(C(=O)N[C@@H](C)c3ccc([N+](=O)[O-])cc3)cc12 | 8.82%
CC(C)c1noc(N2CCC(COc3ccc(-c4ccc(S(C)(=O)=O)cc4)nc3)CC2)n1 | 68.8%
Nc1ncnc2c1c(-c1cccc(OCc3ccccc3)c1)cn2C1CC(CN2CCCC2)C1 (stereo not given) | 1.43%
O=C(Nc1ncc(-c2cc(C(F)F)nn2-c2c(Cl)cccc2Cl)s1)C1CC1 | 9.09%
O=C(Cc1ccc(-c2ccc(OCCN3CCOCC3)cc2)cn1)NCc1ccccc1 | 9.81%
